This is a sample that favours compounds with a hit; in the whole collection about 1.9% have one here.
BRCA1 expr act: increases BRCA1 expression | Potency, µM (top dose mostly 46.1 µM), hits mostly activators | 380,000 compounds, 1.1% hits | MCF7-BRCA1-FFLuc reporter, luminescence, 48 h; response scale: scaled: vehicle 0%, 10 µM genistein 100% | AID 624202; note: nearly all actives have a fitted effect of over 80% in size
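Quantitative HTS in MCF7 cells stably reporting BRCA1 expression via firefly luciferase. Compound treatment lasts 48 h at 37 °C in phenol-red free MEM. Activation is expressed relative to genistein at 10 microM and DMSO.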
NPSR antag: antagonists of human neuropeptide S receptor cAMP signaling; CHO-NPSR cells, cAMP TR-FRET, antagonist mode; Potency, µM (highest dose often 38.3 µM), usual class: inhibitors; 220,000 compounds, 1% hits; AID 1461; note: nearly all actives have a fitted effect of over 50% in size
IL-2 act: IL-2 activation. IL-2 activation reporter assay, cell-based qHTS; stimulated with anti-CD3/CD4/CD28 beads; in transgenic mouse T cells. activation, % (series mostly up to about 46 µM). 360,000 compounds, 0.065% hits. AID 652025; in the data active = activation above about 50%; inconclusive = mostly about 30% to 49%
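First, unstimulated transgenic mouse T cells were exposed to compound for 60 min. Next, anti-CD3/anti-CD4-coated beads with anti-CD28 were added. Finally, after 18 h at 37 degrees C, EGFP and DsRed were imaged.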
RXFP1 ag: agonists of human relaxin receptor RXFP1; Q9HBX9; HEK293T-RXFP1 cAMP TR-FRET, 30 min; response scale: percent of porcine relaxin response, buffer zero; Potency, µM (doses to about 57.5 µM), most hits filed as activators; 370,000 compounds, 0.3% hits; AID 2676; note: nearly all actives have a fitted effect of over 60% in size
Target sequence (Q9HBX9 whole entry, looked up): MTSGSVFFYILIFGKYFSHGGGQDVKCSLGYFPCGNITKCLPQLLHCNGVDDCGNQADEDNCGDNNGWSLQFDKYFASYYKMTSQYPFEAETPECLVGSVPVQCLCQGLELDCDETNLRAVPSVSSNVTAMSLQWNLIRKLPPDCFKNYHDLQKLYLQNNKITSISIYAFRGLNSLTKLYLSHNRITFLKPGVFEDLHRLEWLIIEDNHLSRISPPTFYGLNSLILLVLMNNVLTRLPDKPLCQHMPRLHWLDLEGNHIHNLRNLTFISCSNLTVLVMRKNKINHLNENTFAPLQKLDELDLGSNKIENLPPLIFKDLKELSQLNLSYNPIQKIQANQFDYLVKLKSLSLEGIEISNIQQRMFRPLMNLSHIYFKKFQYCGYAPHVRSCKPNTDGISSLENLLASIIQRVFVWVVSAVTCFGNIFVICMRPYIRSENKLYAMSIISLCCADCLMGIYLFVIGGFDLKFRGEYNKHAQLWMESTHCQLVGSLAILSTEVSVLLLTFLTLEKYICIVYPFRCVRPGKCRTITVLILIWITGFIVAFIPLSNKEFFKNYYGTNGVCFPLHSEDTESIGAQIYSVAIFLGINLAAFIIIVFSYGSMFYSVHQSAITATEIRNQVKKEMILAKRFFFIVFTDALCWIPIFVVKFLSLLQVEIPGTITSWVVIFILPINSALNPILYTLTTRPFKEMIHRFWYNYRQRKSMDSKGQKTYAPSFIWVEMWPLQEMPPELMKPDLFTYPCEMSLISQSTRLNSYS
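HEK293T cells stably expressing RXFP1 were pretreated with the PDE4 inhibitor Ro 20174, exposed to compounds for 30 min at 37C, lysed, and cAMP was read by TR-FRET. Data normalized to buffer (basal) and 29 nM porcine relaxin (100%).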
Giardia killer: Giardia lamblia killing. Giardia lamblia trophozoite viability. activity change, % at 7.66 µM, hits read low. 340,000 compounds, 0.15% hits; in the data active = activity change below about -80%; inconclusive = between about -30% and that limit;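 note: parasites exposed to compound for two days anaerobically before the ATP read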
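Anaerobic 48 hrs incubation at 37 deg C of 100 trophozoites/well with test compounds; ATPLite 1-Step luminescence, 15-30 min RT, reports cellular ATP as viability.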
RXFP1 antag: RXFP1 (human) relaxin receptor antagonism; HEK293-RXFP1, relaxin-stimulated cAMP HTRF, 30 min; hits give low values; activity change, negative = inhibition, % at 57.5 µM; Q9HBX9; 350,000 compounds, 0.59% hits;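 active = activity change of -60% or lower, but not beyond a set lower limit; inconclusive = change between -60% and -40%, or beyond the set limit; inactive = change above -40%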
Of the large screens only hits and unclear results are named; the others gave an inactive call; ! = not confirmed by another sample. Unless noted, calls come from the whole dose curve; as a rule, active = well fitted curve in the direction sought with a large enough effect; inconclusive = small, poorly fitted or top-dose-only effect, or another doubt; inactive = no such curve, though single readings can be large; an effect the other way counts as inactive or inconclusive.

O=C(CN1C(=O)c2ccccc2S1(=O)=O)Nc1cc(S(=O)(=O)N2CCOCC2)ccc1N1CCOCC1	none (no result: NPSR antag, IL-2 act, RXFP1 ag, RXFP1 antag)
CC(NC(=O)Cn1ncc(Cl)c(Cl)c1=O)C12CC3CC(CC(C3)C1)C2 (stereo not given)	NPSR antag 10µM, RXFP1 antag -100
Cc1cc2nc(-c3ccc(SCC(=O)NC(C)C)nc3)[nH]c2cc1C	none (no result: BRCA1 expr act, IL-2 act, Giardia killer, RXFP1 antag)
O=C(Nc1ccc2c(c1)OCO2)c1cncc(Br)c1	BRCA1 expr act 10µM
Cc1ccc2c(Cl)c(C(=O)NCCc3ccccc3)sc2c1	BRCA1 expr act 3.16µM
N#CN=c1snc(-c2ccccc2)n1-c1ccc(Cl)cc1	none (no result: NPSR antag, IL-2 act, RXFP1 ag, RXFP1 antag)
CCOC(=O)Nc1ccc2c(c1)ncn2C1CCCCC1	BRCA1 expr act 12.6µM
CCc1ccc2[nH]c(=O)c(CN(CCN(C)C)C(=S)NCc3ccco3)cc2c1	RXFP1 antag -64.1
CC1CCc2sc(C(=O)NC(C)C3CCCO3)cc2C1 (stereo not given)	BRCA1 expr act inconclusive (no result: NPSR antag)
Cn1c(=O)c([N+](=O)[O-])c(Cl)c2ccccc21	NPSR antag inconclusive, RXFP1 antag -79.7
Cc1cnc(NC(=O)/C=C/c2ccc(Br)o2)s1	none
Cc1ccccc1NC(=O)CN1C(=O)S/C(=C\c2ccc(-c3cc(C(=O)O)ccc3C)o2)C1=O	IL-2 act 77
Cc1ccc(OCCc2csc(N)n2)cc1	none
CC(=O)Nc1ccc(C(=O)COC(=O)c2cccs2)c(F)c1	BRCA1 expr act 14µM (no result: NPSR antag)
O=C(Nc1cc(-c2nc3ncccc3o2)ccc1Cl)c1ccc([N+](=O)[O-])o1	Giardia killer -83 (no result: NPSR antag)
Cc1ccc(/C=C/C(=O)C2C(=O)c3ccccc3C2=O)cc1	Giardia killer -86
CCOC(=O)c1cc(C)n(CC2CCC(C(=O)Nc3ccc(Cl)cc3)CC2)c1C (stereo not given)	none (no result: BRCA1 expr act, NPSR antag, IL-2 act, Giardia killer)
Cc1ccc(/C=N/NC(=O)c2nn(C)cc2Cl)cc1	BRCA1 expr act inconclusive
c1ccc(Nc2nnc(SCc3cccc4ccccc34)s2)cc1	NPSR antag inconclusive
CCOC(=O)CN1C(=O)S/C(=C/c2ccc3c(c2)n(C)c(=O)n3C)C1=O	BRCA1 expr act 5.01µM
Cc1nn2cc(-c3ccc(Cl)cc3)cnc2c1Cl	BRCA1 expr act 3.16µM, RXFP1 antag inconclusive
Cc1ccc(C(=O)c2coc3c2C(=O)C(=O)c2ccccc2-3)cc1	BRCA1 expr act 17.8µM, NPSR antag inconclusive
CCOc1ccc(CNC(=O)c2ccc3c(c2)nc2n3CCCCC2)cc1	none (no result: BRCA1 expr act, NPSR antag, IL-2 act, Giardia killer)
Cc1c(N)cccc1C(F)(F)F	none (no result: BRCA1 expr act, NPSR antag, IL-2 act, RXFP1 ag, Giardia killer)
CC(C)c1ccc(OCC(=O)N(Cc2cccs2)C2CCS(=O)(=O)C2)cc1 (stereo not given)	none (no result: BRCA1 expr act, NPSR antag, IL-2 act, Giardia killer)
Cc1ccc(S(=O)(=O)N2CCN(c3nc(-c4ccncc4)nc4ccccc34)CC2)cc1	none (no result: NPSR antag, IL-2 act, RXFP1 ag, RXFP1 antag)
OCCN1CCN(CCCN2c3ccccc3Sc3ccc(Cl)cc32)CC1	NPSR antag inconclusive, RXFP1 antag inconclusive
Cc1c(C(=O)N2C[C@@H](C)O[C@@H](C)C2)oc2c(F)cccc12	BRCA1 expr act 11µM (no result: NPSR antag)
COc1ccc(NC(=O)CCc2c(C)nc3c(c2C)c(=O)n(C)c(=O)n3C)c(OC)c1	none (no result: NPSR antag, IL-2 act, Giardia killer, RXFP1 antag)
COc1ccc(C(=O)Nc2nc3ccccc3s2)c(OC)c1	Giardia killer -95.3 (no result: NPSR antag)
CCOc1ccc(NC(=O)c2ccc3snnc3c2)cc1	BRCA1 expr act 7.94µM!
Cc1ccccc1N1CCN(Cc2ccc([N+](=O)[O-])o2)CC1	Giardia killer -83 (no result: NPSR antag)
COc1cc(CNCc2ccccc2)c(Br)cc1OC1CCCC1	NPSR antag inconclusive, RXFP1 antag -60.9
Clc1ccc(Nc2nc(NCc3ccco3)nc3nccnc23)cc1	none (no result: NPSR antag, IL-2 act, RXFP1 ag, RXFP1 antag)
CCc1ccc(OCCn2c(CCNC(=O)C3CCCCC3)nc3ccccc32)cc1	none (no result: NPSR antag, IL-2 act, RXFP1 ag, RXFP1 antag)
Cc1cc2ncc(-c3cccc(Cl)c3)cn2n1	none
Cc1ccc(-c2nnc(SCCC(=O)Nc3ccccc3)n2C)cc1	none (no result: NPSR antag, IL-2 act, RXFP1 ag, Giardia killer, RXFP1 antag)
Cc1ccc(CN2CC(C(=O)Nc3cc(C)ccn3)CC2=O)cc1 (stereo not given)	Giardia killer inconclusive, RXFP1 antag -118 (no result: NPSR antag)
COc1cccc(C(=O)Nc2ccc(F)c(F)c2F)c1	BRCA1 expr act 3.5µM
COc1ccc(-c2coc3cc(OC(C)=O)c(OC)cc3c2=O)cc1	BRCA1 expr act 10µM (no result: NPSR antag, RXFP1 ag, RXFP1 antag)

Assay outcomes: PubChem BioAssay, National Center for Advancing Translational Sciences (NCATS)
